Reference: PubChem BioAssay AID2284171 (EPA ToxCast)
Results filed as inconclusive are left out. The source made the active and inactive calls. Rule for the calls: active = hit-call score of the fitted dose curve at least 0.9, where 1 is the maximum; inconclusive = response in the unintended direction; inactive = score below 0.9.

Experiment: ERF_FR_GPCR_rPY2: Eurofins (ERF) G Protein-Coupled Receptor (GPCR) Radioligand Binding LeadHunter Assay for rat P2Y Receptor (Non-Selective) Agonism
Protocol: ERF_FR_GPCR_rPY2 is a biochemical, single-readout assay that uses extracted gene-proteins in a cell-free assay. Measurements were taken 1 hour after chemical dosing in a 96-well plate. See Non-Selective Rat P2Y GPCR Binding (Agonist Radioligand) Assay, Cerep.ERF_FR_GPCR_rPY2 is an assay component calculated from the ERF_FR_GPCR_rPY2 assay. It is designed to measure radioligand binding using a type of binding reporter as detected by scintillation counting with radiometry technology.Data from the assay component ERF_FR_GPCR_rPY2 was analyzed at the assay endpoint, ERF_FR_GPCR_rPY2, in the positive analysis fitting direction relative to DMSO as the negative control and baseline of activity. Using a type of binding reporter, gain-of-signal activity can be used to understand changes in binding as they relate to gene P2RY1. To generalize the intended target to other relatable targets, this assay endpoint is annotated to the gpcr intended target family, where the subfamily is P2Y.
Rat cells are incubated for 60 minutes at room temprature with [35S]dATPalpha S (10 nM) ligand and Datpalphas as control inhibitor. Test Sample Requirements: Minimum for 1) Screen: 60 ul of 10 mM stock -OR- 1 mg (pre-weighed) for 10 uM final testing. 2) Dose Response: 90 ul of 10 mM stock -OR- 1 mg (pre-weighed) for a top concentration at 10 uM.

Structure (SMILES) | AC50
O=C(/C=C/c1ccc(O)cc1)CC(=O)/C=C/c1ccc(O)cc1 | 937 nM (active)
